Our source for the Potency and activity change, negative = cytotoxicity values is PubChem BioAssay (NCATS).

Results filed as inconclusive are left out. Entries that show only a call come without a potency. Unmarked numbers belong to inactive results. Active and inactive are the calls of the source. The call rests on the fitted dose curve. Square brackets hold non-standard residues; d marks the D form. Peptide text beside a SMILES is read from it. * marks the point of attachment. Sta = CC(C)C[C@H](N)[C@@H](O)CC(=O)O; Isovaleryl = CC(C)CC(=O)*

The test can be described thus: Cytotoxicity counterscreen for inhibitors of SARS-CoV-2 cell entry (AID 1645845). Further: nearly all actives have a fitted effect of over 50% in size. The settings on record: cell viability (SARS-CoV-2 entry assay cells); series mostly up to 57.1 µM. From the text:
Assay Provider: Wei Zheng, Ph.D.
National Center for Advancing Translational Sciences, National Institute of Health, Rockville, MD.
SARS-CoV-2 spike protein, within the viral envelope, mediates viral attachment and infection of host cells. The SARS-CoV-2 spike protein specifically binds to the host receptor ACE2 (Angiotensin-converting enzyme 2). This interaction promotes endocytosis of the viral particle, additional events lead to viral-host cell membrane fusion and release of the viral contents, allowing viral replication.
While SARS-CoV-2 requires BSL-3 facilities for live virus work, pseudo-typed partices (PP) that incorporate SARS-CoV-2 spike proteins without replication elements could facilitate studies on viral entry mechanisms in a BSL-2 setting. This PP cell entry assay could also enable screening of small molecule compound libraries in BSL-2 setting to identify inhibitors of SARS-CoV-2 cell entry. To eliminate false positive compounds, ATP content cytotoxicity assay was screened in the same cell line.
SEQUENCE No. (e.g., 1, 2, 3, etc.); […] (e.g., Cells, Incubation, Reagent, etc.); VALUE and DESCRIPTION.
1. Cells. Seed 1500 HEK293-ACE2 cells (Expi293F with stable expression of human ACE2) in 2 uL/well media (DMEM, 10% FBS, 1x L-glutamine, 1x Pen/Strep, 1 ug/ml puromycin) in white 1536-well assay plates (Greiner #782073).
2. Incubation. Incubate at 37 C with 5% CO2 overnight (~16 h).
3. Compounds. Dispense 23 nL/well compounds in DMSO via pin transfer.
4. Incubation. Incubate for 1 h at 37C 5% CO2.
5. Reagent. Dispense 2 uL/well of media (DMEM, 10% FBS, 1x L-glutamine, 1x Pen/Strep, 1 ug/ml puromycin).
6. Incubation. Incubate at for 48h at 37C 5% CO2
7. Reagent. Dispense 4 uL/well of ATPLite 1step luminescence assay reagent (PerkinElmer #6016739).
8. Incubation. Incubate for 15 min at room temperature.
9. Detection. Read luminescence signal (Viewlux plate reader, PerkinElmer). Data was normalized with wells containing cells as 100%, and wells without cells (media only control) as 0%.
A general note: The purpose of a counterscreen is to sort out artefacts and off-target activity.
On to `Cc1cc(C(C)(C)C)c(O)c(C)c1CC1=NCCN1`, for which the Potency result was “inactive”. Same read-out and setting: the value for `CC(=O)OCC1=C(C(=O)O)N2C(=O)[C@@H](NC(=O)CSc3ccncc3)[C@H]2SC1` was “inactive”. Same read-out and setting: in the case of `CN1CCN(c2cc3c(cc2F)c(=O)c(C(=O)O)cn3-c2ccc(F)cc2)CC1` it was “inactive”; in that of `CN(C)CCCOc1nn(Cc2ccccc2)c2ccccc12`, “inactive”. Turning to `CCOC(=O)C1=C[C@]2(CC)CCCN3CCc4c(n1c1ccccc41)[C@@H]32`, the Potency entry is “inactive”.

Regarding `COc1ccc2c(c1)c(CC(=O)OCC(=O)O)c(C)n2C(=O)c1ccc(Cl)cc1`, the Potency result was “inactive”. For the compound `COC(=O)C1=C(C)NC(COC(N)=O)=C(C(=O)OC(C)C)C1c1cccc(Cl)c1Cl` (stereo not given), the Potency result is “inactive”. The same measure, in the same setting: in the case of `C[C@@H]1CCC[C@H](C)N1CCCC(O)(c1ccccc1)c1ccccn1` (stereo not given in full) it was “inactive”.

Take `C/C(=C(\CCOP(=O)(O)O)SC(=O)c1ccccc1)N(C=O)Cc1cnc(C)nc1N`: the activity change, negative = cytotoxicity is 0.654% [at 5.25 µM].

Consider `CCOC(=O)OCC/C(SC(=O)OCC)=C(\C)N(C=O)Cc1cnc(C)nc1N`, for which the Potency entry is “inactive”.

On to `CCCCOc1ccc(OCCCN2CCOCC2)cc1`, for which the Potency result was “inactive”.

Take `CN(C)CCN(Cc1ccccc1)c1ccccn1`: the Potency result is “inactive”. Same read-out and setting: in the case of `CC1=C(C)C(=O)C(C(CCCCCC(=O)O)c2ccccc2)=C(C)C1=O` (stereo not given) it was “inactive”. As to `O=C1O[C@H]([C@@H](O)CO)C(O)=C1O`, the Potency entry is “inactive”.

Take `CN(Cc1ccc(C(C)(C)C)cc1)Cc1cccc2ccccc12`: the Potency entry was “inactive”. Still for that read-out and setting: the value for `CC1(C)[C@@H](OC(=O)CCC(=O)O)CC[C@]2(C)[C@H]3C(=O)C=C4[C@@H]5C[C@@](C)(C(=O)O)CC[C@]5(C)CC[C@@]4(C)[C@]3(C)CC[C@@H]12` was “inactive”; that for `C[C@H](N)[C@H](O)c1cccc(O)c1` was “inactive”. Same read-out and setting: the value for `NCCc1ccc(O)c(O)c1` was “inactive”; that for `CCCOc1ccc(C(=O)OCCN(CC)CC)cc1N` was “inactive”. For `C=Cc1c(C)c2cc3[nH]c(cc4nc(cc5nc(cc1[nH]2)C(C)=C5CCC(=O)O)C(CCC(=O)O)=C4C)c(C)c3C=C`, the Potency entry was “inactive”. Turning to `CN1[C@@H]2CC[C@H]1CC(NC(=O)n1c(=O)[nH]c3ccccc31)C2` (stereo not given in full), the Potency entry was “inactive”. On to `OC(CCCN1CCCCC1)(c1ccccc1)c1ccccc1`, for which the Potency result is “inactive”. Same read-out and setting: the value for `C[C@]12CCC(=O)C=C1[C@@H]1C[C@@H]1[C@H]1[C@@H]3[C@@H]4C[C@@H]4[C@@]4(CCC(=O)O4)[C@@]3(C)CC[C@@H]12` was “inactive”. Same read-out and setting: the value for `CCCCN1CCCC[C@H]1C(=O)Nc1c(C)cccc1C` was “inactive”; that for `CN1CCCN(C(c2ccccc2)c2ccc(Cl)cc2)CC1` (stereo not given) was “inactive”. On the same count and under the same terms, in the case of `CCOC(=O)c1ncn2c1CN(C)C(=O)c1c(I)cccc1-2` it was “inactive”; in that of `COc1ccc(CN2CCNCC2)c(OC)c1OC`, “inactive”. For `O=C(CCCCC(=O)Nc1c(I)cc(I)c(C(=O)O)c1I)Nc1c(I)cc(I)c(C(=O)O)c1I`, the Potency entry was “inactive”. Same read-out and setting: in the case of `CCC(=O)c1ccc2c(c1)N(CCCN(C)C)c1ccccc1S2` it was “inactive”; in that of `O=C(O)COC(=O)Cc1ccccc1Nc1c(Cl)cccc1Cl`, “inactive”. Still for that read-out and setting: in the case of `CC(C)CC(=O)N[C@H](C(=O)N[C@H](C(=O)N[C@@H](CC(C)C)[C@@H](O)CC(=O)N[C@@H](C)C(=O)N[C@@H](CC(C)C)[C@@H](O)CC(=O)O)C(C)C)C(C)C` (Isovaleryl-VV[Sta]A[Sta]-OH) it was “inactive”.

For `CC(=O)OCC(=O)NCCCOc1cccc(CN2CCCCC2)c1`, the Potency entry was “inactive”. On the same count and under the same terms, the value for `COc1ccccc1OC(=O)Oc1ccccc1OC` was “inactive”; that for `Cc1cc(=O)oc2cc(O)ccc12` was “inactive”; that for `CCOC(=O)c1cncn1C(C)c1ccccc1` (stereo not given) was “inactive”. With `CN(C)[C@@H](CCOc1cccc2ccccc12)c1ccccc1`, the Potency result was “inactive”. Still for that read-out and setting: the value for `CCC1Nc2cc(Cl)c(S(N)(=O)=O)cc2S(=O)(=O)N1` (stereo not given) was “inactive”. Still for that read-out and setting: the value for `Cc1c(C(=O)NN2CCCCC2)nn(-c2ccc(Cl)cc2Cl)c1-c1ccc(Cl)cc1` was “inactive”. Still for that read-out and setting: the value for `COC(=O)C1=C(C)NC(C)=C(C(=O)OCCN2CCN(C(c3ccccc3)c3ccccc3)CC2)C1c1cccc([N+](=O)[O-])c1` (stereo not given) was “inactive”. Consider `NC(=O)CN1CCCC1=O`, for which the Potency result was “inactive”.
